In the supplement of paper PMC6555819 one finds PBM binding z-score data, which are given here for 39 sequences.

One assay concerns RARg:RXRa (NR concentration 270 nM, RXRa partner concentration 90 nM). Put plainly: PBM binding z-score (relative to random genomic background probes); higher = stronger binding; sequences stand for … in GC…GCGATTGACAGCGTAGAATGAAGG
The method in brief:
(§1)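 Probes were double-stranded and carried 34-nt variable regions with direct-repeat seeds, single-nucleotide variants, half-site ablations and random human genomic background sequences, printed on custom Agilent 4×180K protein-binding microarrays. Arrays were incubated 1 h with ligand-free nuclear receptor dimers in PBS pH 7.4, 2% milk, 0.02% Triton X-100, 1 mM DTT, 0.2 mg/mL BSA and 0.4 mg/ml salmon testes DNA. Antibodies against each partner (one per run) detected binding, and scanned fluorescence was regression-normalized. Binding z-scores use the random background probes as reference.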
Sequence CTATGTAGTTTAAGGGGGTCATTCAGTTTGAAAG gave a PBM binding z-score of 4.53.
Same read-out and setting: as for GTACCAAGGTGAATAGGTCGTTGATGAGTAGGCG, the figure is 2.73; as for ATGGAAAGGTCGTGAGGTGAGTATACAGAAAGGC, 4.95.
As for AGAATGAGGTTACCAGAGATCAGGGAAACGCTTG, the PBM binding z-score came out at 2.28.
Take CAAAGTAGGTCACGAAAGGTCAAAGTCGAATGAC: the PBM binding z-score amounted to 8.06.
Still for that read-out and setting: next, TCGAGTAGGTTACGGGGGCCTTCAGGGATGAAGA: 1.81; CCGAGTAGGTTCCGAGGGGGCATTCAGTGCGAAT: 1.66; AGAATGAGGTTAAGATTAGGGAAACAGAATACAT: 1.98.
The sequence ATATGTATGTTAGGGTCATTCAGAAAGTAGGGAA displayed a PBM binding z-score of 3.74.
Same read-out and setting: next, ATATCTAGGTTAGGGTCATTCAGAAAGTAGGGAA: 4.06; CGAACTAGGTCACCAGGACAGTCAAGAGGTTGGA: 4.37.
On the same count and under the same terms, next, CAAACTAGGTCACGAAAGGTCAAAATCGAATGAC: 7.53; AGTCAGAGTTCATCTAGGTAACGTAAGATATGCT: 4.7; CAAAATAGGTCAAGGTCAAAGTCGGTTTGTGCCA: 6.53.
As for TCGCGTAGGTTACGGGGGCATTCAGGGATGAAGA, the PBM binding z-score was 3.63.
The same measure, in the same setting: next, CCTGCTAGGTCTATGGTCAGCTAAAGCAGCTCGC: -0.335; CCGAGTAGCTTACGAGGGGGCATTCAGTGCGAAT: 1.05; AGATTGAGGTTACCAAAGATCAGGGAAACGCTTG: 2.15.
On the same count and under the same terms, as for GGAACGAGCGCAAAGTTGATAGCATCTGTCGACG, the figure is -0.446; as for TCTAGTTGGTCAAAGGTCAAACACTCGAAATGCG, 7.43.
The same measure, in the same setting: next, CTATGTAGGTTAAGGGGGTCGTTCAGTTTGAAAG: 2.9; TATACAGGATCAAAGGCCAGAGTACGAATGTCGA: 0.959.
The sequence TAGCCTAGGTCATTCAGGGGCCAGTATGGAAAGC yielded a PBM binding z-score of 6.2.
Still for that read-out and setting: next, CGAACTAGGTGACCAGGACAGTGAAGAGGTTGGA: 0.633; ACTTACGGGTCAACGAAGTTATAGCACGCGTATA: 5.31; CAAACTAGGTCACGAGGTCAAAGTCCGCTTCCCG: 7.56.
In the case of AGCTCTAGGTAAAAGTTCAGTGAATCCCGAGGAT, the PBM binding z-score came out at 1.57.
On to CGAACTAGGTCAAAGGACACTGAAAGGCGACGTA, for which the PBM binding z-score worked out at 4.19.
For TAGCCTAGGTCATAGGCCAGTATACCACGCGAAC, the PBM binding z-score was found to be 3.89.
The sequence CGAACTAGGCCACCAGGACAGTGAAGAGGTTGGA showed a PBM binding z-score of 0.238.
Consider ATATGTAGGTTAGGGTCATTCCGAAAGTAGGGAA, for which the PBM binding z-score worked out at 3.89.
The same measure, in the same setting: as for CGTCCAAGGGCAATGCTAGGTCAGTGAAAGCATT, the figure is 3.71; as for AGAATGGGGTTAAGATCAGGGAAACAGAATACAT, 2.99; as for CCGAGTAGGTTACGAGGGGGCACTCAGTGCGAAT, 3.19.
The same measure, in the same setting: as for TTACCAAGGTAAAAGGTCGTTGATGCACGCCTTG, the figure is 2.79; as for GCTTACGGGTCAAAGGTTATGGCATGAATAGAAT, 6.98; as for ACTCGGAGGACAAAGGTAAGAGCTACGCCAGTGA, 1.08.
The same measure, in the same setting: next, CAATCTAGGTCACAGAGGTCAAAGTCCGTGCGTA: 7.55; CGAACTAGGTCACCAGGACAGTGATGAGGTTGGA: 4.4.

Another assay deals with RARg homodimer (NR concentration 270 nM). The description is as above. The method in brief: as §1
Sequence CTATGTAGTTTAAGGGGGTCATTCAGTTTGAAAG had a PBM binding z-score of 3.58.
On the same count and under the same terms, as for GTACCAAGGTGAATAGGTCGTTGATGAGTAGGCG, the figure is 1.44.
Still for that read-out and setting: next, ATGGAAAGGTCGTGAGGTGAGTATACAGAAAGGC: 4.67.
With AGAATGAGGTTACCAGAGATCAGGGAAACGCTTG, the PBM binding z-score is 1.8.
In the case of CAAAGTAGGTCACGAAAGGTCAAAGTCGAATGAC, the PBM binding z-score was found to be 8.76.
In turn, TCGAGTAGGTTACGGGGGCCTTCAGGGATGAAGA yielded a PBM binding z-score of 1.33.
The sequence CCGAGTAGGTTCCGAGGGGGCATTCAGTGCGAAT displayed a PBM binding z-score of 1.02.
Take AGAATGAGGTTAAGATTAGGGAAACAGAATACAT: the PBM binding z-score was determined as 1.56.
For ATATGTATGTTAGGGTCATTCAGAAAGTAGGGAA, the PBM binding z-score is 2.71.
Same read-out and setting: as for ATATCTAGGTTAGGGTCATTCAGAAAGTAGGGAA, the figure is 3.32; as for CGAACTAGGTCACCAGGACAGTCAAGAGGTTGGA, 5.18; as for CAAACTAGGTCACGAAAGGTCAAAATCGAATGAC, 8.09.
AGTCAGAGTTCATCTAGGTAACGTAAGATATGCT had a PBM binding z-score of 4.79.
Same read-out and setting: as for CAAAATAGGTCAAGGTCAAAGTCGGTTTGTGCCA, the figure is 7.1; as for TCGCGTAGGTTACGGGGGCATTCAGGGATGAAGA, 2.87.
For CCTGCTAGGTCTATGGTCAGCTAAAGCAGCTCGC, the PBM binding z-score was -0.344.
On the same count and under the same terms, as for CCGAGTAGCTTACGAGGGGGCATTCAGTGCGAAT, the figure is 0.544; as for AGATTGAGGTTACCAAAGATCAGGGAAACGCTTG, 1.94; as for GGAACGAGCGCAAAGTTGATAGCATCTGTCGACG, -0.392.
Still for that read-out and setting: next, TCTAGTTGGTCAAAGGTCAAACACTCGAAATGCG: 6.41; CTATGTAGGTTAAGGGGGTCGTTCAGTTTGAAAG: 2.06; TATACAGGATCAAAGGCCAGAGTACGAATGTCGA: 1.02.
Sequence TAGCCTAGGTCATTCAGGGGCCAGTATGGAAAGC returned a PBM binding z-score of 4.83.
The same measure, in the same setting: as for CGAACTAGGTGACCAGGACAGTGAAGAGGTTGGA, the figure is 0.705; as for ACTTACGGGTCAACGAAGTTATAGCACGCGTATA, 4.65.
As to CAAACTAGGTCACGAGGTCAAAGTCCGCTTCCCG, the PBM binding z-score is 6.9.
Same read-out and setting: as for AGCTCTAGGTAAAAGTTCAGTGAATCCCGAGGAT, the figure is 1.62; as for CGAACTAGGTCAAAGGACACTGAAAGGCGACGTA, 4.7; as for TAGCCTAGGTCATAGGCCAGTATACCACGCGAAC, 4.21.
Still for that read-out and setting: next, CGAACTAGGCCACCAGGACAGTGAAGAGGTTGGA: 0.672; ATATGTAGGTTAGGGTCATTCCGAAAGTAGGGAA: 2.85.
Same read-out and setting: as for CGTCCAAGGGCAATGCTAGGTCAGTGAAAGCATT, the figure is 2.64; as for AGAATGGGGTTAAGATCAGGGAAACAGAATACAT, 1.4.
Regarding CCGAGTAGGTTACGAGGGGGCACTCAGTGCGAAT, the PBM binding z-score amounted to 2.39.
Same read-out and setting: as for TTACCAAGGTAAAAGGTCGTTGATGCACGCCTTG, the figure is 1.22; as for GCTTACGGGTCAAAGGTTATGGCATGAATAGAAT, 5.3; as for ACTCGGAGGACAAAGGTAAGAGCTACGCCAGTGA, 1.1.
The same measure, in the same setting: next, CAATCTAGGTCACAGAGGTCAAAGTCCGTGCGTA: 7.82; CGAACTAGGTCACCAGGACAGTGATGAGGTTGGA: 5.41.
